Results: the supplement of paper PMC11732987, “Enantioselective OTUD7B fragment discovery through chemoproteomics screening and high-throughput optimisation” (Communications Chemistry, 2025)
Values without a mark were called inactive.

Assays:
Test in all cases: log2 ratio of Biotin-Ahx-Ub-VS probe labelling (compound/DMSO); higher = less target engagement, active = hit call of the paper (q ≤ 0.05, log2 ratio ≤ -1)
Settings in all cases: treatment time: 3 h
[1] = compound: ClCC(=O)NC1CCCc2ccccc12
Procedure, shortened: (§1)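 DUBs in HEK293T lysate were labelled with Biotin-Ahx-Ub-VS (0.5 µM final, 1 h) after a 3 h treatment with compound at 50 or 200 µM or with DMSO, done in triplicate on 495 µg of lysate per sample. NeutrAvidin-enriched proteins were digested with LysC and trypsin and run by diaPASEF LC-MS/MS. Median-normalised label-free quantities gave average base-two log ratios of compound to DMSO by unpaired t-test, restricted to proteins with at least 2 unique peptides.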

[2] = compound: ClCC(=O)NC1CCOc2ccc(Cl)cc12
Procedure, shortened: as §1

[3] = compound: ClCC(=O)NC1CCSc2ccccc12
Procedure, shortened: as §1

[4] = compound: ClCC(=O)N[C@H]1CCCc2ccccc12
Procedure, shortened: as §1

[5] = compound: Fc1ccc(N2CCN(c3nc4c(CN(C(CCl)=O)CC4)cn3)CC2)cc1.Cl.Cl
Procedure, shortened: as §1

OTUD6B (UniProt Q8N6M0)
UniProt Q8N6M0, sequence (Q8N6M0 whole entry): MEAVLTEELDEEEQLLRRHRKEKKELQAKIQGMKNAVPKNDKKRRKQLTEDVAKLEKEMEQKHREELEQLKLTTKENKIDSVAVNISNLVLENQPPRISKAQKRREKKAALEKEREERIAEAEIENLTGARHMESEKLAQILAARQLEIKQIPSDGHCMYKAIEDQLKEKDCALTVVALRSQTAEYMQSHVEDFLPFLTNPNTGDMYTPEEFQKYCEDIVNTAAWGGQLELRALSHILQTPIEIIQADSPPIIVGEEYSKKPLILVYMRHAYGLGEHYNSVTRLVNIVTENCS
log2 ratio of Biotin-Ahx-Ub-VS probe labelling ([1]; compound concentration: 50uM): -0.12
log2 ratio of Biotin-Ahx-Ub-VS probe labelling ([1]; compound concentration: 200uM): -0.0737
log2 ratio of Biotin-Ahx-Ub-VS probe labelling ([2]; compound concentration: 50uM): -0.248
log2 ratio of Biotin-Ahx-Ub-VS probe labelling ([2]; compound concentration: 200uM): -0.361
log2 ratio of Biotin-Ahx-Ub-VS probe labelling ([3]; compound concentration: 50uM): 0.0363
log2 ratio of Biotin-Ahx-Ub-VS probe labelling ([3]; compound concentration: 200uM): -0.296
log2 ratio of Biotin-Ahx-Ub-VS probe labelling ([4]; compound concentration: 50uM): -0.00611
log2 ratio of Biotin-Ahx-Ub-VS probe labelling ([4]; compound concentration: 200uM): -0.364
log2 ratio of Biotin-Ahx-Ub-VS probe labelling ([5]; compound concentration: 50uM): -0.105
log2 ratio of Biotin-Ahx-Ub-VS probe labelling ([5]; compound concentration: 200uM): -1.28 (active)

USP10 (UniProt Q14694)
UniProt Q14694, sequence (Q14694 whole entry): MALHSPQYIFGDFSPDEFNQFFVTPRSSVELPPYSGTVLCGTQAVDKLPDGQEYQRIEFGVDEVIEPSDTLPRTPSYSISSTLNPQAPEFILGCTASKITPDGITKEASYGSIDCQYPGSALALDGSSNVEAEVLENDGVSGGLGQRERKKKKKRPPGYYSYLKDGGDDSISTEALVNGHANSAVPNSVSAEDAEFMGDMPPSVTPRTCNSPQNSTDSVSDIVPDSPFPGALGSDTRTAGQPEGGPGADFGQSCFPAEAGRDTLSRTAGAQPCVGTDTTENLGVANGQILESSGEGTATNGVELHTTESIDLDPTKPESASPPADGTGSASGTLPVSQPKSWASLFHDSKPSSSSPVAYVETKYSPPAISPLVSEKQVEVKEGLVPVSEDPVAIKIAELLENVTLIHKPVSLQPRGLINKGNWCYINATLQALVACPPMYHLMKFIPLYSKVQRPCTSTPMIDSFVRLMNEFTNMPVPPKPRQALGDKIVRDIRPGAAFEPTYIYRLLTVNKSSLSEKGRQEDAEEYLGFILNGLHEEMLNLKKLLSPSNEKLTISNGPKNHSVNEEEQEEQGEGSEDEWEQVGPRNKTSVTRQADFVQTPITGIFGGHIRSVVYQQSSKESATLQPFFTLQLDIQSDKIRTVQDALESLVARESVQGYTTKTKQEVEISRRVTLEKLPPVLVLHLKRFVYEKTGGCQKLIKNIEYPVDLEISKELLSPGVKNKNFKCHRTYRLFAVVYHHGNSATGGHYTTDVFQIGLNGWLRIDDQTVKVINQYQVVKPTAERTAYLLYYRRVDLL
log2 ratio of Biotin-Ahx-Ub-VS probe labelling ([1]; compound concentration: 50uM): -0.107
log2 ratio of Biotin-Ahx-Ub-VS probe labelling ([1]; compound concentration: 200uM): 0.139
log2 ratio of Biotin-Ahx-Ub-VS probe labelling ([2]; compound concentration: 50uM): -0.314
log2 ratio of Biotin-Ahx-Ub-VS probe labelling ([2]; compound concentration: 200uM): -0.0917
log2 ratio of Biotin-Ahx-Ub-VS probe labelling ([3]; compound concentration: 50uM): -0.0829
log2 ratio of Biotin-Ahx-Ub-VS probe labelling ([3]; compound concentration: 200uM): 0.0327
log2 ratio of Biotin-Ahx-Ub-VS probe labelling ([4]; compound concentration: 50uM): -0.162
log2 ratio of Biotin-Ahx-Ub-VS probe labelling ([4]; compound concentration: 200uM): 0.0178
log2 ratio of Biotin-Ahx-Ub-VS probe labelling ([5]; compound concentration: 50uM): -0.0782
log2 ratio of Biotin-Ahx-Ub-VS probe labelling ([5]; compound concentration: 200uM): -0.162

UniProt P51784
log2 ratio of Biotin-Ahx-Ub-VS probe labelling ([1]; compound concentration: 50uM): 0.0554
log2 ratio of Biotin-Ahx-Ub-VS probe labelling ([1]; compound concentration: 200uM): 0.032
log2 ratio of Biotin-Ahx-Ub-VS probe labelling ([2]; compound concentration: 50uM): -0.0759
log2 ratio of Biotin-Ahx-Ub-VS probe labelling ([2]; compound concentration: 200uM): -0.235
log2 ratio of Biotin-Ahx-Ub-VS probe labelling ([3]; compound concentration: 50uM): 0.214
log2 ratio of Biotin-Ahx-Ub-VS probe labelling ([3]; compound concentration: 200uM): -0.104
log2 ratio of Biotin-Ahx-Ub-VS probe labelling ([4]; compound concentration: 50uM): 0.124
log2 ratio of Biotin-Ahx-Ub-VS probe labelling ([4]; compound concentration: 200uM): -0.322
log2 ratio of Biotin-Ahx-Ub-VS probe labelling ([5]; compound concentration: 50uM): 0.0256
log2 ratio of Biotin-Ahx-Ub-VS probe labelling ([5]; compound concentration: 200uM): -1.01 (active)

USP16 (UniProt Q9Y5T5)
UniProt Q9Y5T5, sequence (Q9Y5T5 whole entry, looked up): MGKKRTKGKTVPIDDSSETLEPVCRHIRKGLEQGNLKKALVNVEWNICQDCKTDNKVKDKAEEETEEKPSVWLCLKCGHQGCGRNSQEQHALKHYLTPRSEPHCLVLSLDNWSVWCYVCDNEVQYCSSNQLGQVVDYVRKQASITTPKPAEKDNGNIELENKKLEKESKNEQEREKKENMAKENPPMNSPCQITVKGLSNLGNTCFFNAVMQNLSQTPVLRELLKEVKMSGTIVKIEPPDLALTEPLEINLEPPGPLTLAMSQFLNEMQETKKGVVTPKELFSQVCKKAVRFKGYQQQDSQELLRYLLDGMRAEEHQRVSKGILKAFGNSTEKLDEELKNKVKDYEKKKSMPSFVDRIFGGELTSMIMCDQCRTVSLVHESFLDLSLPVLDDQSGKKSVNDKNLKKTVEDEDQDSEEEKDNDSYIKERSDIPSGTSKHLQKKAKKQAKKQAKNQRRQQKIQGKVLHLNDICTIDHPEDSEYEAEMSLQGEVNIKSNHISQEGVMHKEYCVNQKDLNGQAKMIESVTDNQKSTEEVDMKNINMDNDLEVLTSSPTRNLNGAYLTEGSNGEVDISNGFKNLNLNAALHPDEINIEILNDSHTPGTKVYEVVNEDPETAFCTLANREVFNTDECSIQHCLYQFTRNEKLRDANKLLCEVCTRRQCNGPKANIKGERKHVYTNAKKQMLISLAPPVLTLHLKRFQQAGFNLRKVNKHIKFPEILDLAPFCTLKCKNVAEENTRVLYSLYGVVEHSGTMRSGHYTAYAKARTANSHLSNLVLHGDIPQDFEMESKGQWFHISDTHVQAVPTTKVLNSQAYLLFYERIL
log2 ratio of Biotin-Ahx-Ub-VS probe labelling ([1]; compound concentration: 50uM): -0.384
log2 ratio of Biotin-Ahx-Ub-VS probe labelling ([1]; compound concentration: 200uM): -0.472
log2 ratio of Biotin-Ahx-Ub-VS probe labelling ([2]; compound concentration: 50uM): -0.353
log2 ratio of Biotin-Ahx-Ub-VS probe labelling ([2]; compound concentration: 200uM): -0.626
log2 ratio of Biotin-Ahx-Ub-VS probe labelling ([3]; compound concentration: 50uM): -0.00515
log2 ratio of Biotin-Ahx-Ub-VS probe labelling ([3]; compound concentration: 200uM): -0.114
log2 ratio of Biotin-Ahx-Ub-VS probe labelling ([4]; compound concentration: 50uM): 0.221
log2 ratio of Biotin-Ahx-Ub-VS probe labelling ([4]; compound concentration: 200uM): 0.339
log2 ratio of Biotin-Ahx-Ub-VS probe labelling ([5]; compound concentration: 50uM): -0.277
log2 ratio of Biotin-Ahx-Ub-VS probe labelling ([5]; compound concentration: 200uM): -0.62

USP25 (UniProt Q9UHP3)
UniProt Q9UHP3, sequence (Q9UHP3 whole entry): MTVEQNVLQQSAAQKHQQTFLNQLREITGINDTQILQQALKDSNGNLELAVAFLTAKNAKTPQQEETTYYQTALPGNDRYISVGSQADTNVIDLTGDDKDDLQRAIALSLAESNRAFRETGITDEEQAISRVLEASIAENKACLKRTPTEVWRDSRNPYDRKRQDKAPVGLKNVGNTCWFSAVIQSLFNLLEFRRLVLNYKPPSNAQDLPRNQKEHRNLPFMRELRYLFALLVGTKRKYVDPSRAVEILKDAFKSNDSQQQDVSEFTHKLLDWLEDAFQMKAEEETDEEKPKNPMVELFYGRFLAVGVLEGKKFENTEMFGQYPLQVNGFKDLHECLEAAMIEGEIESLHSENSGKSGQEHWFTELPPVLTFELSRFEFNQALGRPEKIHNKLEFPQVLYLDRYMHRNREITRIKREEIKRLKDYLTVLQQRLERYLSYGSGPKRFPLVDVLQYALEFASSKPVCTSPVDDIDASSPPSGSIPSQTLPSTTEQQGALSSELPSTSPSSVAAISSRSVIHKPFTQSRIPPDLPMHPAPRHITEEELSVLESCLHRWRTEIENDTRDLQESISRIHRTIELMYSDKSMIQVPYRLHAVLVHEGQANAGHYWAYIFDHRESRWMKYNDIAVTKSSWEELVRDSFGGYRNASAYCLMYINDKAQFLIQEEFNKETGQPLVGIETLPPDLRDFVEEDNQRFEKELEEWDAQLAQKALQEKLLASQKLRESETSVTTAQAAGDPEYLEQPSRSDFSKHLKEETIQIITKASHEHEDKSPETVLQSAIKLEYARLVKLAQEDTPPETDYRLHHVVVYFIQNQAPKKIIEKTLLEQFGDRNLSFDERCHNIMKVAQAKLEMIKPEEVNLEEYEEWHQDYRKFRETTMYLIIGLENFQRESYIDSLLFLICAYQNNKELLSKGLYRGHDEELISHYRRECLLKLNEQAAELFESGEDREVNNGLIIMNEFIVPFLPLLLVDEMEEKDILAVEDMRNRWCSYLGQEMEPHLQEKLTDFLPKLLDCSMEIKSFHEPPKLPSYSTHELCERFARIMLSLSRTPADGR
log2 ratio of Biotin-Ahx-Ub-VS probe labelling ([1]; compound concentration: 50uM): -0.808
log2 ratio of Biotin-Ahx-Ub-VS probe labelling ([1]; compound concentration: 200uM): 0.0737
log2 ratio of Biotin-Ahx-Ub-VS probe labelling ([2]; compound concentration: 50uM): 0.221
log2 ratio of Biotin-Ahx-Ub-VS probe labelling ([2]; compound concentration: 200uM): 0.509
log2 ratio of Biotin-Ahx-Ub-VS probe labelling ([3]; compound concentration: 50uM): -0.0574
log2 ratio of Biotin-Ahx-Ub-VS probe labelling ([3]; compound concentration: 200uM): -0.126
log2 ratio of Biotin-Ahx-Ub-VS probe labelling ([4]; compound concentration: 50uM): -0.809
log2 ratio of Biotin-Ahx-Ub-VS probe labelling ([4]; compound concentration: 200uM): -1.97 (active)
log2 ratio of Biotin-Ahx-Ub-VS probe labelling ([5]; compound concentration: 50uM): 0.382
log2 ratio of Biotin-Ahx-Ub-VS probe labelling ([5]; compound concentration: 200uM): -1.03

EIF3H (UniProt O15372)
UniProt O15372, sequence (O15372 whole entry): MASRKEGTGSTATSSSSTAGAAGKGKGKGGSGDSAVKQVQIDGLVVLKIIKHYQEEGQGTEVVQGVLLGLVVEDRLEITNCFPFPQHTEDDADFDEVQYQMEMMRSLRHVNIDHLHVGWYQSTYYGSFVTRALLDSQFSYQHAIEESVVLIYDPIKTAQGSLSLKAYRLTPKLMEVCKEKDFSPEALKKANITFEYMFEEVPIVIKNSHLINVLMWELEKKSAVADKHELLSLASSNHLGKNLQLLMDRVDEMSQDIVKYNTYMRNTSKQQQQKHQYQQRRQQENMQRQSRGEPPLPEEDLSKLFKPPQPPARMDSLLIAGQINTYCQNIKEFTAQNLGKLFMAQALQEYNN
log2 ratio of Biotin-Ahx-Ub-VS probe labelling ([1]; compound concentration: 50uM): -0.0316
log2 ratio of Biotin-Ahx-Ub-VS probe labelling ([1]; compound concentration: 200uM): -0.379
log2 ratio of Biotin-Ahx-Ub-VS probe labelling ([2]; compound concentration: 50uM): -0.141
log2 ratio of Biotin-Ahx-Ub-VS probe labelling ([2]; compound concentration: 200uM): -0.0932
log2 ratio of Biotin-Ahx-Ub-VS probe labelling ([3]; compound concentration: 50uM): -0.0985
log2 ratio of Biotin-Ahx-Ub-VS probe labelling ([3]; compound concentration: 200uM): -0.00068
log2 ratio of Biotin-Ahx-Ub-VS probe labelling ([4]; compound concentration: 50uM): -0.109
log2 ratio of Biotin-Ahx-Ub-VS probe labelling ([4]; compound concentration: 200uM): 0.0728
log2 ratio of Biotin-Ahx-Ub-VS probe labelling ([5]; compound concentration: 50uM): 0.0328
log2 ratio of Biotin-Ahx-Ub-VS probe labelling ([5]; compound concentration: 200uM): -0.126

USP46 (UniProt P62068)
UniProt P62068, sequence (P62068 whole entry): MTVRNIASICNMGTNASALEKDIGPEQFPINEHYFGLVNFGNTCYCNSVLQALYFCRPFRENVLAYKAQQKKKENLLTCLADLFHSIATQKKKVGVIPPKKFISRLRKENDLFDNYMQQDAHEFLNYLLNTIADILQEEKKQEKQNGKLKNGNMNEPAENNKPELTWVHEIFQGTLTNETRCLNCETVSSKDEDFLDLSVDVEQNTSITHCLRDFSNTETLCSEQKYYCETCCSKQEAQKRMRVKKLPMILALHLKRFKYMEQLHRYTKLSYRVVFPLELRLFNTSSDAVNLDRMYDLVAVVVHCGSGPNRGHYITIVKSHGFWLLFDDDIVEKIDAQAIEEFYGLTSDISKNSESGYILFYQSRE
log2 ratio of Biotin-Ahx-Ub-VS probe labelling ([1]; compound concentration: 50uM): -0.0934
log2 ratio of Biotin-Ahx-Ub-VS probe labelling ([1]; compound concentration: 200uM): -0.257
log2 ratio of Biotin-Ahx-Ub-VS probe labelling ([2]; compound concentration: 50uM): -0.229
log2 ratio of Biotin-Ahx-Ub-VS probe labelling ([2]; compound concentration: 200uM): -0.251
log2 ratio of Biotin-Ahx-Ub-VS probe labelling ([3]; compound concentration: 50uM): -0.017
log2 ratio of Biotin-Ahx-Ub-VS probe labelling ([3]; compound concentration: 200uM): -0.304
log2 ratio of Biotin-Ahx-Ub-VS probe labelling ([4]; compound concentration: 50uM): -0.00597
log2 ratio of Biotin-Ahx-Ub-VS probe labelling ([4]; compound concentration: 200uM): -0.413
log2 ratio of Biotin-Ahx-Ub-VS probe labelling ([5]; compound concentration: 50uM): -0.241
log2 ratio of Biotin-Ahx-Ub-VS probe labelling ([5]; compound concentration: 200uM): -1.72 (active)

ALG13 (UniProt Q9NP73)
log2 ratio of Biotin-Ahx-Ub-VS probe labelling ([1]; compound concentration: 50uM): 0.298
log2 ratio of Biotin-Ahx-Ub-VS probe labelling ([1]; compound concentration: 200uM): 0.114
log2 ratio of Biotin-Ahx-Ub-VS probe labelling ([2]; compound concentration: 50uM): 0.599
log2 ratio of Biotin-Ahx-Ub-VS probe labelling ([2]; compound concentration: 200uM): 0.0386
log2 ratio of Biotin-Ahx-Ub-VS probe labelling ([3]; compound concentration: 50uM): 0.273
log2 ratio of Biotin-Ahx-Ub-VS probe labelling ([3]; compound concentration: 200uM): -0.0598
log2 ratio of Biotin-Ahx-Ub-VS probe labelling ([4]; compound concentration: 50uM): 0.244
log2 ratio of Biotin-Ahx-Ub-VS probe labelling ([4]; compound concentration: 200uM): 0.344
log2 ratio of Biotin-Ahx-Ub-VS probe labelling ([5]; compound concentration: 50uM): 0.0824
log2 ratio of Biotin-Ahx-Ub-VS probe labelling ([5]; compound concentration: 200uM): 0.24

UniProt Q9UGI0
UniProt Q9UGI0, sequence (Q9UGI0 whole entry): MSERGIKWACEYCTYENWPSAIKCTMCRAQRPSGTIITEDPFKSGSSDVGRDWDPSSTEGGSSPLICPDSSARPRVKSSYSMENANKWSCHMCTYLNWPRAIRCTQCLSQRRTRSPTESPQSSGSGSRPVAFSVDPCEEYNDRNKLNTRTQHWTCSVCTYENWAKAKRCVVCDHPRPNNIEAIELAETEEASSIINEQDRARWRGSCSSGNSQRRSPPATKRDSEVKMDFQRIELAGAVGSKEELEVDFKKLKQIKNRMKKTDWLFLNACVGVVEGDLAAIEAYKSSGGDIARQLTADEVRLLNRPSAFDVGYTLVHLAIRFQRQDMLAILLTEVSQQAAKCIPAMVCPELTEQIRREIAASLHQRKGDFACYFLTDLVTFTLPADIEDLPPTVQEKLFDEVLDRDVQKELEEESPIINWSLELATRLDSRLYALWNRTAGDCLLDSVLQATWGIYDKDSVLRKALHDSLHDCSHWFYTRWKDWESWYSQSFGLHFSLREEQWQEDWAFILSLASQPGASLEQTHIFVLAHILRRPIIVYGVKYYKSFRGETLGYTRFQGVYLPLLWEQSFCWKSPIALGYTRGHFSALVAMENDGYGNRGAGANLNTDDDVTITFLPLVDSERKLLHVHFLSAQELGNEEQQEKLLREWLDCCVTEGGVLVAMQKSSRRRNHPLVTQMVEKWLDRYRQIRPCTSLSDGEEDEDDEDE
log2 ratio of Biotin-Ahx-Ub-VS probe labelling ([1]; compound concentration: 50uM): -0.0757
log2 ratio of Biotin-Ahx-Ub-VS probe labelling ([1]; compound concentration: 200uM): -0.346
log2 ratio of Biotin-Ahx-Ub-VS probe labelling ([2]; compound concentration: 50uM): -0.41
log2 ratio of Biotin-Ahx-Ub-VS probe labelling ([2]; compound concentration: 200uM): -0.0672
log2 ratio of Biotin-Ahx-Ub-VS probe labelling ([3]; compound concentration: 50uM): -0.265
log2 ratio of Biotin-Ahx-Ub-VS probe labelling ([3]; compound concentration: 200uM): -0.226
log2 ratio of Biotin-Ahx-Ub-VS probe labelling ([4]; compound concentration: 50uM): -0.182
log2 ratio of Biotin-Ahx-Ub-VS probe labelling ([4]; compound concentration: 200uM): -0.337
log2 ratio of Biotin-Ahx-Ub-VS probe labelling ([5]; compound concentration: 50uM): -0.0659
log2 ratio of Biotin-Ahx-Ub-VS probe labelling ([5]; compound concentration: 200uM): -0.664

USP39 (UniProt Q53GS9)
UniProt Q53GS9, sequence (Q53GS9 whole entry): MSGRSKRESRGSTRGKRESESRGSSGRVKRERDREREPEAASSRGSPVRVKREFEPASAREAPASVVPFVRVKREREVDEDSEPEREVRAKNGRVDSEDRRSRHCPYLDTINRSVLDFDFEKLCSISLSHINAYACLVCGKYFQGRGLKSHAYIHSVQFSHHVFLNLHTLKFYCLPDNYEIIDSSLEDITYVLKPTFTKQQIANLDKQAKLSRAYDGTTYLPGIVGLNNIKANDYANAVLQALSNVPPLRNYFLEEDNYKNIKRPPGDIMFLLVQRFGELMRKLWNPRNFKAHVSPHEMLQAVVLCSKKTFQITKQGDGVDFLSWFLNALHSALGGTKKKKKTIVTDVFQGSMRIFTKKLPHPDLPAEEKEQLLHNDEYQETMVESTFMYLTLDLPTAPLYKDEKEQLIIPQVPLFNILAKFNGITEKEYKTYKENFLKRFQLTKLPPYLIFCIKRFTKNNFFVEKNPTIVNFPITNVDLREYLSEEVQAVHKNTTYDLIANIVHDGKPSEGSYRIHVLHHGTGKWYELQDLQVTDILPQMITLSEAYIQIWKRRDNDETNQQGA
log2 ratio of Biotin-Ahx-Ub-VS probe labelling ([1]; compound concentration: 50uM): -0.167
log2 ratio of Biotin-Ahx-Ub-VS probe labelling ([1]; compound concentration: 200uM): -0.109
log2 ratio of Biotin-Ahx-Ub-VS probe labelling ([2]; compound concentration: 50uM): -0.269
log2 ratio of Biotin-Ahx-Ub-VS probe labelling ([2]; compound concentration: 200uM): -0.2
log2 ratio of Biotin-Ahx-Ub-VS probe labelling ([3]; compound concentration: 50uM): -0.0242
log2 ratio of Biotin-Ahx-Ub-VS probe labelling ([3]; compound concentration: 200uM): -0.138
log2 ratio of Biotin-Ahx-Ub-VS probe labelling ([4]; compound concentration: 50uM): 0.0198
log2 ratio of Biotin-Ahx-Ub-VS probe labelling ([4]; compound concentration: 200uM): -0.0406
log2 ratio of Biotin-Ahx-Ub-VS probe labelling ([5]; compound concentration: 50uM): 0.0915
log2 ratio of Biotin-Ahx-Ub-VS probe labelling ([5]; compound concentration: 200uM): -0.109
